Screening results (PubChem BioAssay)
This is a sample that favours compounds with a hit; in the whole collection about 3.4% have one here.
HSF1 inhib = HSF1 inhibitors in luciferase reporter cells, primary screen, cell-based, NIH3T3, luminescence; activity change, negative = inhibition, % at 7.5 µM (by protocol); hit rate 0.77% among 300,000; NIH3T3-HGL HSE-luciferase, MG132-induced, luminescence 8 h; hits give low values; AID 2098, 2009;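 active means more than half of replicate wells show activity change below -50%, luminescence cut by over half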;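 further: luciferase reports HSF-1 transcriptional activity via heat shock element; 0% = median of DMSO wells and -100% = zero luminescence signal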
AI-2 QS modul = Vibrio harveyi AI-2 quorum sensing modulators, primary screen, JMH597 strain, luminescence/OD600 ratio. AID 2094, 2009. Vibrio harveyi JMH597 AI-2 luminescence/OD600 ratio, 9 h; hits give low values; strain lacks LuxN and CqsS sensors; 0 = neutral-control median. hit rate 0.4% among 300,000. activity change, % at 7.5 µM; in the data active means activity change below about -75%, passing the limit was not always enough;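 further: luminescence divided by OD600 gain over 9 h not by final OD600 alone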
PG9 binder = binders of HIV-1 gp120 antibody PG9, primary screen, biochemical, TR-FRET; TR-FRET gp120-PG9 antibody binding; inhibition, % at 6.7 µM; HIV-1 gp120 / PG9 antibody interaction; hit rate 0.43% among 360,000; AID 624416, 2012; in the data active means inhibition above about 8.5%
GAA850 FXN act = FXN promoter activators, primary screen, cell-based, luciferase luminescence, HEK293 lucGAA850. HEK293 lucGAA850 FXN promoter luciferase reporter, 24 h; percent of 10 µM SAHA response. activation, % at 6 µM. hit rate 0.56% among 360,000;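 active means activation above the average of all compounds screened plus 3 SD, cutoff fixed separately per campaign, cut at about 7.5% in these data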;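 further: 0% = DMSO wells and 100% = 10 µM SAHA wells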
SMARCA2 activ = SMARCA2 (BRM) function activators, primary screen, cell-based, luminescence, high throughput | activation, % at 9.1 µM | hit rate 1% among 370,000 | AID 652017, 2013 | MG213 cells, MMTV-luciferase reporter, dexamethasone, overnight; in the data active means activation above about 7.8%;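 further: 0% = vehicle wells and 100% = reference activator wells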
HSP90 inh = HSP90 inhibitors, primary screen, cell lysate, luminescence; hit rate 0.91% among 290,000; inhibition, % at 5.6 µM; Heat shock protein HSP 90 (rabbit reticulocyte lysate; luciferase refolding); Rabbit reticulocyte lysate, luciferase refolding luminescence, 3 h; AID 1789, 2009;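 active means inhibition above the screen-wide mean plus 3 SD, computed separately per campaign, cut at about 16% in these data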;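 further: 0% = DMSO wells and 100% = 60 µM geldanamycin wells; inhibitors lower the luminescence because luciferase stays unfolded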
SMARCA2 conf = SMARCA2 (BRM) function activators, confirmation, cell-based, luminescence, triplicate; shares compounds with SMARCA2 activ; MG213 cells, MMTV-luciferase with dexamethasone, overnight; MG213 cells expressing E1A, Rb sequestered; DMSO wells 0%, reference activator 100%; activation, % at 9.1 µM; hit rate 30% among 3,500; AID 652260, 2013;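 active means activation above its plate's cutoff, the mean activation of tested wells plus 3 SD, cut at about 7.9% in these data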
VP16 Luc act = GAL4-VP16 luciferase reporter activation, counter-screen for SMARCA2 (BRM) activator project, cell-based, pG5luc, luminescence, high throughput. shares compounds with SMARCA2 activ. HEK293 GAL4-VP16 pG5luc reporter; scaled: DMSO wells 0%, SAHA wells 100%. activation, % at 9.1 µM. hit rate 41% among 3,500. AID 686939, 2013;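 active means activation above the solvent-only control well mean plus 3 SD, averaged across control plates, cut at about 5.2% in these data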
Active calls of the source: *; ? = inconclusive; . = no result shown.

SMILES | HSF1 inhib | AI-2 QS modul | PG9 binder | GAA850 FXN act | SMARCA2 activ | HSP90 inh | SMARCA2 conf | VP16 Luc act
Nc1ccccc1-c1nnc(-c2ccc(-c3ccccc3)cc2)o1 | 6.2 | 11.8 | -0.5 | 6.5 | 9.2* | 2.3 | 13.9* | 11.1*
COc1ccc(N2C(=S)N(C(=O)c3ccccc3)C(=Nc3ccccc3)C2=Nc2ccccc2)cc1 | 24.3 | 8.8 | -4.0 | 5.8 | 11.2* | -3.0 | 2.3 | 3.1
c1ccc(-c2nnc(-c3ccccc3)o2)cc1 | 21.8 | 11.9 | -0.3 | 7.3 | 5.4 | -1.4 | . | .
C/C(=N\NC(N)=S)c1ccccc1 | -3.1 | 11.1 | -2.0 | 1.3 | 8.0* | 1.1 | -0.4 | 0.3
Cc1cc(OCC(=O)NNC(=O)c2ccncc2)cc(C)c1Cl | . | 17.2 | 0.5 | -1.5 | 5.2 | -1.7 | . | .
Oc1ccc(-c2csc(-c3cccnc3)n2)c(O)c1 | 6.3 | 23.3 | -2.0 | -2.1 | 8.2* | -4.8 | 12.5* | 11.6*
C=CCCC(=O)N1CCC(C(=O)NCC2COc3ccccc3O2)CC1 (configuration not stated) | . | . | . | . | 1.3 | . | . | .
COc1ccc(/C=C/C(=O)Oc2ccc(/C=N/NC(=O)COc3c(C)cccc3C)cc2)cc1 | ? | 8.5 | -0.3 | 3.2 | -1.4 | -1.5 | . | .
CC1OC(OCC2OC(Oc3c(-c4ccc(O)cc4)oc4cc(O)cc(O)c4c3=O)C(O)C(O)C2O)C(O)C(O)C1O (configuration not stated) | 4.8 | 16.1 | -1.6 | 1.0 | -1.9 | 3.7 | . | .
CCOC(=O)c1ccc2ncc(C(=O)OCC)c(NCc3ccco3)c2c1 | -2.7 | -18.3 | 1.7 | 2.4 | 13.3* | -0.4 | 0.4 | 3.5
O=C(NCc1ccc(F)cc1)c1cnc2n(c1=O)CCS2 | -8.3 | 5.7 | 0.1 | 1.9 | -1.7 | -4.1 | . | .
CC(C)CNC(=O)C1c2ccccc2Oc2ccccc21 | -1.7 | -7.3 | -0.6 | -0.7 | 14.0* | -0.8 | -1.1 | 0.7
CN1CCN(c2ccc(-c3cc(NC=O)c4ncc(-c5ccc(F)c(Cl)c5)n4c3)cc2)CC1 | . | . | -1.5 | 5.2 | 2.3 | . | . | .
N#Cc1c(-c2ccco2)cc(C2CC2)nc1N | -2.5 | 11.9 | -2.9 | 5.7 | 2.6 | 1.0 | . | .
COC(=O)c1ccc2nc(C3CCCCC3)c(Cc3ccccc3OC)n2c1 | . | . | 0.5 | . | -2.7 | . | . | .
O=C(Nc1nnc(SCC(=O)N2CCCc3ccccc32)s1)c1ccccc1 | 12.6 | 11.4 | -1.4 | 5.7 | 10.1* | -2.8 | 2.4 | 8.0*
O=C(Oc1c(CN2CCOCC2)cc(Cl)c2cccnc12)c1cccs1 | -18.3 | 42.1 | 2.1 | -0.6 | 33.4* | -0.7 | 15.7* | 1.5
Cc1ccc(NC(=O)CSCc2cc(=O)n3cc(C)sc3n2)cc1 | 9.9 | 2.1 | -2.3 | -1.0 | -1.9 | 1.0 | . | .
COC(=O)C1=C(C)N(C)C(=NCC2CC2)NC1c1ccccc1 (configuration not stated) | . | . | 0.1 | . | -4.8 | . | . | .
Fc1ccc(-n2c(-c3ccco3)nc3nc4ccccc4nc32)cc1 | 6.3 | -0.8 | 2.5 | 1.3 | 1.0 | 1.8 | . | .
COc1cccc(CNC(=S)OC2CCC23CCC(c2ccccc2)CC3)c1 (configuration not stated) | . | . | . | . | -2.0 | . | . | .
CC(NC(=O)C=Cc1ccco1)C(=O)NC(Cc1ccccc1)C(N)=O (configuration not stated) | . | . | -0.1 | . | 2.3 | . | . | .
CCCCOC(=O)Nc1ccc(N2CCOCC2)cc1 | 7.0 | 12.9 | -1.8 | 1.6 | 10.5* | -0.8 | 9.8* | 5.7*
CC(C)c1ccc(NC(=O)CNC(=O)Cn2ccc3ccccc3c2=O)cc1 | -8.0 | -8.2 | 0.8 | -2.2 | -1.7 | 1.9 | . | .
Cc1ccc(S(=O)(=O)N2CCOCC2)cc1C(=O)OCC(=O)NC1CC1 | . | . | -0.5 | 2.5 | 9.3* | . | -3.9 | 0.3
SMILES | HSF1 inhib | AI-2 QS modul | PG9 binder | GAA850 FXN act | SMARCA2 activ | HSP90 inh | SMARCA2 conf | VP16 Luc act
CCC[C@@H](/C=C/C(=O)OC(C)(C)C)Sc1ccc(N)cc1 | . | . | . | . | -1.2 | . | . | .
CCCN1CCN(CCCNC(=O)c2ccc3nc(N4CCCCC4)sc3c2)CC1 | -11.8 | 21.4 | -4.3 | 4.5 | 13.5* | 3.5 | 13.6* | 13.0*
COc1cc(/C=N/NC(=O)c2ccccn2)cc2c1OCO2 | 13.9 | 7.4 | -1.3 | 4.5 | 16.9* | -1.9 | 8.5* | 8.5*
COc1cccc(N2CCN(c3ncnc4c3[nH]c3ccccc34)CC2C)c1 (configuration not stated) | -49.5 | 33.6 | 1.0 | . | -4.8 | -2.3 | . | .
N/C(=N\OC(=O)c1ccc2c(c1)OCO2)c1cccc([N+](=O)[O-])c1 | 50.4 | 30.9 | -1.5 | 4.1 | 9.9* | -5.4 | 12.4* | 9.4*
Cn1ncc2c(Nc3ccc(O)cc3)nc(Cl)nc21 | -9.8 | 6.8 | -1.2 | 1.7 | 17.8* | 0.3 | 5.0 | 1.7
Brc1ccc(Cn2c(-c3ccc(Br)o3)nc3ccccc32)o1 | 20.9 | 13.1 | 0.2 | 3.3 | 11.9* | 3.8 | 8.1* | 1.8
O=S(=O)(NCC[C@@H]1CC[C@H](NS(=O)(=O)c2cccc(F)c2)[C@@H](CO)O1)c1cccc(F)c1 | . | . | 1.2 | . | -7.4 | . | . | .
COc1cc(C(=O)NCC(=O)NCCCSc2ccccc2)cc(OC)c1OC | . | . | -1.7 | 0.5 | 8.0* | . | 0.1 | -0.3
COc1ccc(-c2nnc(-c3ccccc3)o2)cc1OC | 36.6 | 7.3 | 0.1 | 4.3 | 8.4* | -0.4 | 6.4 | 11.7*
CCCCn1c(N)c(N(C)C(=O)c2cc3c(s2)CCCCC3)c(=O)[nH]c1=O | . | . | -1.2 | 1.1 | 8.5* | . | -0.5 | 1.4
Cc1ccccc1S(=O)(=O)Nc1cccnc1 | 10.3 | 12.2 | 0.2 | -1.5 | -4.1 | -3.9 | . | .
O=C(Cc1ccccc1)N1O[C@H]2C=C[C@@H]1C2 | . | . | -2.4 | . | -0.8 | . | . | .
COc1ccc(NC(=S)NNC(=O)c2cccs2)cc1 | 8.6 | 12.6 | 1.2 | 5.3 | 8.8* | -7.4 | 0.3 | 4.2
CCOc1ccc(S(=O)(=O)N2CCC(C(=O)NCc3ccccc3CN3CCCC3)CC2)cc1 | . | . | -0.2 | -0.1 | 11.9* | . | -2.4 | 0.9
